For 15 molecules, AC50 and outcome results are on record in PubChem BioAssay AID2284425 (EPA ToxCast).

Each structure is given as a SMILES string. Inconclusive results are not listed. The source made the active and inactive calls. The calls were made as follows: active = hit-call score of the fitted dose curve at least 0.9, where 1 is the maximum; inconclusive = response in the unintended direction; inactive = score below 0.9.

The assay deals with Brachyury (BRA), TBXT (gene 6862). Description: CCTE_Deisenroth_DEVTOX-GLR_Ecto_BRA: CCTE's DevTox GLR-Ecto Assay Evaluation of Brachyury (BRA) Protein Expression, Deisenroth Lab. Here is the method: CCTE_Deisenroth_DEVTOX-GLR_Ecto assay is a cell-based, multiplex-readout assay that uses RUES2-GLR, a human pluripotent cell line, with measurements taken at 48 hours after chemical dosing in a 384-well microplateCCTE_Deisenroth_DEVTOX-GLR_Ecto_BRA is 1 of 4 assay components calculated from the CCTE_Deisenroth_DEVTOX-GLR_Ecto assay and it measures an the percentage of cells in an mesoderm state. Using a type of inducible fluorescent protein reporter, gain-of-signal activity can be used to understand changes in gene expression with fluorescent microscopy. The percentage of BRA+ cells are determined by calculating the number of BRA+ cells divided by the cell count. To generalize the intended target to other relatable targets, this assay component is annotated to the transcription factor intended target family, where the subfamily is T-box protein.Data from the assay component CCTE_Deisenroth_DEVTOX-GLR_Ecto_BRA was analyzed as 1 assay endpoint. The endpoint is the percent BRA+ cell population minus the 0.2% DMSO control in the CCTE_Deisenroth_DEVTOX-GLR_Ecto assay. Furthermore, this assay endpoint can be referred to as a secondary readout, because this assay has produced multiple assay endpoints where this one serves as a measure of mesoderm differentiation.
All assay protocols are aligned to the DevTox GLR-Endo assay workflow (Gamble 2022). Cells are seeded into 384-well microplates for 24 hours prior to initiating differentiation in defined media for a total duration of 48 hours. A total of two chemical exposures are administered in 24-hour intervals during the 48-hour differentiation period. At the assay termination point, cells are fixed and stained with a fluorescent dye demarcating the nucleus. High-content imaging is used to acquire brightfield and fluorescent channel images across 5 fields per well. Cell identification and mean biomarker fluorescence intensities are calculated with image analysis software to determine the total cell counts for viability assessment and the biomarker expression frequency for each lineage-dependent assay. A typical experimental design tests a 10-point concentration series (1 nM - 200 uM) for 28 compounds in single technical replicate. Assay plate controls include non-differentiated pluripotent cells (baseline control), lineage-specific differentiated cells (differentiation control), and DMSO solvent exposed differentiated cells (solvent control). Experiments typically comprise a minimum of four experimental replicates (n=4).
By AC50 is commonly meant the concentration giving half of the maximal activity seen. For the molecule `O=c1[nH]cc(F)c(=O)[nH]1`, the AC50 is 1.95 µM (active).
For `CC/C(=C(/CC)c1ccc(O)cc1)c1ccc(O)cc1`, the molecule was called inactive.
On to `CS(=O)(=O)OCCCCOS(C)(=O)=O`, for which the call was inactive.
Turning to `Nc1cccc2c1C(=O)N(C1CCC(=O)NC1=O)C2=O` (stereo not given), the AC50 is 39.1 µM (active).
In the case of `CCN(CC)CCNC(=O)c1c(C)[nH]c(/C=C2\C(=O)Nc3ccc(F)cc32)c1C`, the AC50 was 1.12 µM (active).
For the molecule `CC1=C(/C=C/C(C)=C/C=C/C(C)=C/C(=O)O)C(C)(C)CCC1`, the AC50 is 142 µM (active).
With `O=C1NS(=O)(=O)c2ccccc21`, the result was inactive.
The same measure, in the same setting: the entry for `O=C1NC(=O)C(c2ccccc2)(c2ccccc2)N1` is “inactive”; for `CC1(C)S[C@@H]2[C@H](NC(=O)Cc3ccccc3)C(=O)N2[C@H]1C(=O)O` it is “inactive”; for `CC(C)(c1ccc(O)cc1)c1ccc(O)cc1` it is “inactive”.
Take `Nc1nc2ncc(CNc3ccc(C(=O)N[C@@H](CCC(=O)O)C(=O)O)cc3)nc2c(=O)[nH]1`: the molecule was called inactive.
Regarding `CC1=C(/C=C/C(C)=C/C=C/C(C)=C\C(=O)O)C(C)(C)CCC1`, the AC50 was 143 µM (active).
Turning to `CC(=O)Nc1ccc(O)cc1`, the molecule was classed as inactive.
Turning to `CCCC(CCC)C(=O)O`, the result was inactive.
On to `CN(Cc1cnc2nc(N)nc(N)c2n1)c1ccc(C(=O)N[C@@H](CCC(=O)O)C(=O)O)cc1`, for which the molecule was classed as inactive.
